# Test results published in the supplement of paper PMC6555819.
# How the values were obtained:
# Assay in all cases: PBM binding z-score (relative to random genomic background probes); higher = stronger binding; sequences stand for … in GC…GCGATTGACAGCGTAGAATGAAGG
# [1] = test system: PPARg:RXRa DBDmut IVT, anti-RXR (DBD mutation: RXRa K156A/R161A, NR concentration 270 nM, RXRa partner concentration 90 nM)
# In short: (§1)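 Custom Agilent 4×180K protein-binding microarrays carried double-stranded probes. Their 34-nt variable regions held direct-repeat seeds, single-nucleotide variants, half-site ablations and random human genomic background sequences. Arrays were incubated 1 h with ligand-free nuclear receptor dimers in PBS pH 7.4, 2% milk, 0.02% Triton X-100, 1 mM DTT, 0.2 mg/mL BSA and 0.4 mg/ml salmon testes DNA. Antibodies against each partner (one per run) detected binding, and scanned fluorescence was regression-normalized. Binding z-scores use random background probes as reference.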
# [2] = test system: PPARg:RXRa IVT, anti-PPARg (NR concentration 270 nM, RXRa partner concentration 90 nM)
# In short: as §1
# [3] = test system: PPARg DBDmut:RXRa IVT, anti-PPARg (DBD mutation: PPARg1 K132A/R137A, NR concentration 270 nM, RXRa partner concentration 90 nM)
# In short: as §1
# [4] = test system: PPARg DBDmut IVT, anti-PPARg (DBD mutation: PPARg1 K132A/R137A, NR concentration 270 nM)
# In short: as §1
# [5] = test system: PPARg homodimer (NR concentration 180 nM)
# In short: as §1
# [6] = test system: PXR:RXRa (NR concentration 270 nM, RXRa partner concentration 90 nM)
# In short: as §1
# [7] = test system: PXR homodimer (NR concentration 270 nM)
# In short: as §1
# [8] = test system: RARa:RXR (NR concentration 270 nM, RXRa partner concentration 90 nM)
# In short: as §1
# [9] = test system: RARa homodimer (NR concentration 270 nM)
# In short: as §1
# [10] = test system: RARb:RXRa (NR concentration 270 nM, RXRa partner concentration 90 nM)
# In short: as §1
Sequence,PBM binding z-score [1],PBM binding z-score [2],PBM binding z-score [3],PBM binding z-score [4],PBM binding z-score [5],PBM binding z-score [6],PBM binding z-score [7],PBM binding z-score [8],PBM binding z-score [9],PBM binding z-score [10]
ACTATTACTTGAGACGAGGGCAACCGATAGGTTG,0.899,1.15,0.818,1.3,1.24,0.601,0.904,0.426,1.54,1.3
TAGCCTAGTTCATGGGCCAGTATACCACGCGAAC,0.459,0.731,-0.299,-0.226,-0.229,0.408,0.205,0.216,-0.319,1.37
CCTGCTAGGTCATAGTCAGCTAATCTACAGTATG,3.96,3.31,0.51,0.574,1.15,1.16,-0.0222,1.73,0.243,3.54
CCGACTGGAGCATAAGGTTACCATAAGCCAGCCC,0.771,0.172,-0.467,-1.49,-0.0887,0.241,-0.0972,1.11,0.0423,0.916
TCTTGTAGATCAATCGAGGTTAAGAAAGTGCGCT,1.91,1.31,0.666,0.595,0.306,2.74,0.235,1.75,0.262,0.661
GCTGCTAGGTCAGGTTGGTCAGCTTACGGGTACG,2.99,1.96,-0.781,-0.52,0.591,0.193,-0.264,0.655,-0.341,3.31
ACTATTAGTTGAGACGAGTGCAACCGATAGGTTG,0.000618,0.0242,0.728,0.584,0.204,1.96,0.737,0.0877,-0.0239,0.0996
TTACCAAGGTGAAGGTCGTTGACCCCTCTGTAGA,1.51,3.73,-0.0772,-0.567,2.99,4.73,0.313,5.73,0.145,2.87
TCTGCTAGGTGAGTTGGTCAGCTAACGAGCTGCC,1.24,1.52,0.145,-0.743,-1.59,-0.323,-0.828,-0.314,-1.28,0.429
ATATGTAGGTTAGCTGGGGTCATTCAAACTAGGC,7,6.34,2.93,1.75,3.19,6.37,4.83,5.84,1.69,3.18
ATCTCTAAGTAAAAGTTCAGTGAATCCCGAGGAT,-0.124,0.598,0.919,0.992,1.15,1.72,1.61,1.19,1.33,2.33
GCTGCGAGGTCAGGTTGGTCAGCTAACGGGTACG,1.82,2.38,-0.42,-0.641,2.28,3.29,0.452,3.39,0.367,4.51
TCATATAGGTAATACTGGTGAAAGTCGGCATCTA,3.8,2.46,1.36,0.717,0.814,0.689,-0.083,0.73,0.536,0.451
TGAATGAGGCTATAAGATCAGGGAACGTTGCAAA,-0.531,-0.142,0.314,0.0126,-0.853,-0.467,-0.512,-0.215,-0.382,-0.0944
ACTAGCAGGACAAGGGTCACTCAAGATTAGTCCG,0.93,3.2,-0.0211,-0.445,2.71,3.31,0.0433,4.23,0.605,3.47
GCTAGTTGGTCAGTAAAAGGTCACAAACCGGTCG,0.812,2.83,-0.571,-0.0957,2.9,4.8,1.2,5.58,1.91,3.91
ATATGTAGGTTATGGGGTCATTCAGTTTGCGCAT,7.59,7.35,1.83,2.58,3.35,6.12,11.7,6.45,2.37,3.54
GCGACTGGGGCAAAGCAGGTTACCAAAAGGTTGG,4.78,3.6,-0.303,-0.695,-0.131,0.48,-0.452,0.862,-0.773,1.02
CCTCACGGGTCACTCCAGGTTATAGCATCGGAGT,0.962,1.92,-0.553,-0.76,1.7,4.86,0.245,3.93,0.83,3.69
ACTATTAGTTGACTTCGGGCAACCGATACGACGC,-0.0241,0.38,0.985,0.939,0.728,0.138,0.00546,0.411,0.245,0.417
CCGAATAGGTTATGGGGCATTCAGGCAACGGTGA,1.26,1.71,-0.226,-0.668,0.678,0.141,-0.0555,0.892,0.0562,1.27
ACTATTAGTTGACTGAGGGCAACCGATACGACGC,0.524,0.702,1.12,0.733,0.7,1.06,1.3,0.779,0.713,1.41
TCTTTTAGATCAGCAGGTTAAGAAAGCTGGCCAA,1.92,0.4,0.922,0.837,0.344,0.321,0.072,0.753,0.437,0.563
